Results reported in PubChem BioAssay AID1030 (National Center for Advancing Translational Sciences (NCATS), 2008).
Values joined by “and” are separate entries in the source; they are usually repeats but may differ in a detail not shown here. Equal values may be shown once. Screen size: about 220,000 compounds; about 16,000 (7.3%) were called active. Inconclusive results (about 25%) are left out. Calls come from the whole dose curve; as a rule, active = well fitted inhibition curve with a large enough effect (not every such curve was filed as active); inconclusive = small, poorly fitted or top-dose-only effect, or another doubt; inactive = no such curve, though single readings can be large or run the other way. The list comes from a sample in which actives are over-represented; it also holds similar structures and randomly drawn compounds. Where a call stands in place of a potency, no number is given. Some compounds were tested as several samples or in several runs, with calls that do not always agree.

target: Aldehyde dehydrogenase 1A1 (Homo sapiens) (UniProt P00352); experiment: qHTS Assay for Inhibitors of Aldehyde Dehydrogenase 1 (ALDH1A1); settings: Purified ALDH1A1, NADH fluorescence, propionaldehyde substrate; series mostly up to 75.3 µM
Potency is the fitted concentration of half-maximal effect.

Sequence of Aldehyde dehydrogenase 1A1 (Homo sapiens) (P00352 whole entry, looked up): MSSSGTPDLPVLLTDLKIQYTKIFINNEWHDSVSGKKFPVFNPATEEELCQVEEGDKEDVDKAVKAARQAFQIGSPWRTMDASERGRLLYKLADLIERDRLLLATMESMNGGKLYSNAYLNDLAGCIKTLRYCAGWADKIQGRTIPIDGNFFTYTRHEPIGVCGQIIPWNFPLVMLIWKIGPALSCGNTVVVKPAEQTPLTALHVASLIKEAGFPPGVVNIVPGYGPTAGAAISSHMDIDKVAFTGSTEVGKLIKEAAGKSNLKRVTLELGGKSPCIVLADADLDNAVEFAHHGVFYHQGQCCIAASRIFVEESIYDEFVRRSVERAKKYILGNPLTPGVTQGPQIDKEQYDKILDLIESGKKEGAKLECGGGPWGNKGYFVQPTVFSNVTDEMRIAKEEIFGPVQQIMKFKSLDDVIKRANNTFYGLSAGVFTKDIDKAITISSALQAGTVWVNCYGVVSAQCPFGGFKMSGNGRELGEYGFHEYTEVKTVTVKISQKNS

SMILES | Potency | activity, negative = inhibition
O=C(c1ccc2ccccc2n1)N1CCN(c2ccccc2Cl)CC1 | inactive | –
C/C(N)=C(/C#N)C(=O)COC(=O)CNS(=O)(=O)c1ccc(C)cc1 | inactive | –
Cc1ccc(C(=O)NCCNS(=O)(=O)c2ccccc2)cc1 | inactive | –
C(=N\N1CCN(c2ccccn2)CC1)/C1=C(N2CCOCC2)C(=C/c2ccccc2)/CC1 | 8.91 µM (active) | –
CCCOc1ccccc1C1CC(=O)Nc2cc3c(cc21)OCO3 (stereo not given) | inactive | –
CCCC(=O)Nc1nnc(-c2ccccc2)o1 | inactive | –
Cc1cccc(NC(=S)Nc2ccc3cn[nH]c3c2)c1 | 10 µM (active) | –
CN1CCNC(=O)C1CC(=O)N1CC=C(c2ccc(F)cc2)CC1 (stereo not given) | inactive | –
COc1ccc(NC(=O)N2CCCC(c3nc(-c4ccc(F)cc4)no3)C2)cc1 (stereo not given) | inactive | –
CCCCNC(=O)CSc1nc2ccc(NC(=O)CSc3nnc(COc4ccccc4C)n3C)cc2s1 | 3.55 µM (active) | –
COc1cccc(NC(=O)c2ccc(Cn3cc([N+](=O)[O-])cn3)o2)c1 | 14.1 µM (active) | –
CCOC(=O)/C(C#N)=C/c1ccc(OCC(=O)Nc2ccccc2)c(OC)c1 | inactive | –
Cc1ccccc1CSCC(=O)NC(=O)NC(C)(C)C | inactive | –
C/C(Nc1ccc2oc(=O)ccc2c1)=C1/C(=O)CC2[C@@H]1C2(C)C (stereo not given in full) | 3.98 µM (active) | –
FC(F)(F)c1cccc(Cc2noc(CN3CCC(N4CCCCC4)CC3)n2)c1 | inactive | –
CC(Sc1nncn1C)C(=O)Nc1cc(C(F)(F)F)ccc1N1CCOCC1 (stereo not given) | inactive | –
O=C(CCCCn1c(=O)[nH]c2ccccc2c1=O)NCc1ccc2c(c1)OCO2 | inactive | –
CN(C)c1ccc(C(=S)N2CCN(C(=S)Nc3ccc(Cl)cc3)CC2)cc1 | inactive | –
Cc1ccccc1OC(=O)Cn1c(C(F)(F)F)nc2ccccc21 | inactive | –
CCCC(=O)Nc1ccccc1N1CCN(C(=O)c2ccccc2)CC1 | inactive | –
CCCCNC(=O)Nc1c(C)cc(SC#N)cc1C | 0.562 µM (active) | –
Cc1ccc(C2NC(C(=O)O)CS2)cc1 (stereo not given) | inactive | –
CCOC(=O)N1CCN(CC(=O)c2c(C)[nH]c3ccccc23)CC1 | 11.2 µM (active) | –
CCOC(=O)CCCN1CC(O)=C(c2nc3ccccc3s2)C1=N | inactive | –
Cc1ccc(C)c(NC(=O)C2CCCN2C(=O)OC(C)(C)C)c1 (stereo not given) | inactive | –
O=C1Nc2cc(Cl)c(Cl)cc2N(O)N1c1ccccc1Cl | inactive | –
Cc1ccccc1-n1cc(CNC(=O)CC2C(=O)NCCN2C/C=C/c2ccccc2)cn1 (stereo not given) | inactive | –

SMILES | Potency | activity, negative = inhibition
Cc1ccc(S(=O)(=O)CCC(=O)OCc2ccccc2)cc1 | inactive | –
Cc1cc(OCC(=O)NC2CCN(C)CC2)ccc1[N+](=O)[O-] | inactive | –
c1ccc2sc(SCCSc3nc4ccccc4s3)nc2c1 | – | 3.19% [at 13.5 µM] (inactive)
COc1ccc(N2CCN(C(=O)C3CCN(S(=O)(=O)c4ccc(C)cc4)CC3)CC2)cc1 | inactive | –
CCOC(=O)c1c(N=CN(C)C)c(C#N)c2n1CCCC2 | inactive | –
COc1ccc2nc(Nc3nc(-c4cc5ccccc5oc4=O)cs3)sc2c1 | inactive | –
O=C(O)Cc1csc(-c2cccc(Oc3ccccc3)c2)n1 | inactive | –
Cc1cc(NC(=O)CSCc2ccccc2C)no1 | inactive | –
CCOC(=O)c1ccc(N2C(=O)CC(N3CCC(C(=O)OCC)CC3)C2=O)cc1 (stereo not given) | 12.6 µM (active) | –
CC(C)C(=O)NC(=S)Nc1ccccc1F | inactive | –
CC(C)C1N=C2c3ccccc3N=C(SCC(=O)c3ccc(O)c(O)c3)N2C1=O (stereo not given) | 0.631 µM (active) | –
COc1ccc(C(=O)CSc2nnc(COc3ccccc3)n2Cc2ccco2)cc1 | 8.91 µM (active) | –
O=C(NC(=S)Nc1ccc(S(=O)(=O)Nc2ncccn2)cc1)c1cccc(Br)c1 | 10 µM (active) | –
CC(=O)c1c(C)[nH]c(C(=O)NCCCN2CCCC2)c1C | inactive | –
COc1cccc(-n2c(=O)c3c(C)c(C(=O)N(C)C)sc3n(CC(=O)NCCc3ccc(OC)c(OC)c3)c2=O)c1 | inactive | –
CCOc1cc(CNn2c(C)nnc2SCC(=O)NC(C)(C)C)ccc1OCC(=O)NC(C)(C)C | inactive | –
CC1(C)CCCC2=C1CC1C(=O)N(c3ccccc3)C(=O)C1C2 (stereo not given) | inactive | –
Cc1nc(Nc2ccc(S(=O)(=O)N3CCCC3)cc2)c2nnn(Cc3ccccc3)c2n1 | inactive | –
O=C(Cc1cc(=O)[nH][nH]1)N/N=C/c1ccccc1[N+](=O)[O-] | inactive | –
CCN(CC)S(=O)(=O)c1ccc(N(C)Cc2cccc(OC)c2OC)nc1 | inactive | –
CCOC(=O)n1c(SCC(=O)N(CC)CC)nc2ccccc21 | inactive | –
O=C(Nc1ccc2c(c1)OCO2)c1sc2cc(Cl)ccc2c1Cl | inactive | –
CCO[C@H]1OC(C(=O)N2CCN(Cc3ccccc3)CC2)=C[C@@H](c2cn(C(C)=O)c3ccccc23)[C@@H]1CCCO | inactive | –
COc1cccc(NC(=O)CN(C)C(C)C(=O)Nc2ccc(C#N)cc2)c1 (stereo not given) | inactive | –
CC(Cc1cccs1)NC(=O)c1cccc(Cl)c1 (stereo not given) | inactive | –
CC(C)(C)OC(=O)N/N=C/c1cn(-c2ccccc2)nc1-c1cccnc1 | inactive | –
O=C1/C(=C\c2ccsc2)NC(=S)N1c1ccccc1 | 28.2 µM (active) | –

SMILES | Potency | activity, negative = inhibition
COc1ccc(-c2nn(-c3ccccc3)cc2/C=C\C(=O)Nc2ccc(C(=O)O)cc2)cc1 | inactive | –
COc1ccc(C(=O)Nc2c(N)nc(SCC(=O)N3CCC(C)CC3)[nH]c2=O)cc1OC | inactive | –
CCOC(=O)C1CCCN(C(=O)/C=C/c2ccc(OC)cc2)C1 (stereo not given) | 22.4 µM (active) | –
Cc1ccnc(NS(=O)(=O)c2ccc(NC(=O)c3ccc(S(=O)(=O)N(C)C)cc3)cc2)n1 | inactive | –
Cc1ccc(S(=O)(=O)N2CCCC2C(=O)OCc2nc3sc(C)c(C)c3c(=O)[nH]2)cc1 (stereo not given) | inactive | –
COC(=O)C1=C(NC(=O)C(C)(C)C)CCS1 | inactive | –
CC1CCCN(CC(O)COc2ccc3c(c2)OCO3)C1 (stereo not given) | inactive | –
O=C(N/N=C/c1ccccn1)c1cccnc1 | inactive | –
Cc1ccc(C(=O)NC(=S)NCc2cccnc2)cc1 | inactive | –
CC(=O)N1CCN(S(=O)(=O)c2ccc(C)c([N+](=O)[O-])c2)C1C(C)C (stereo not given) | inactive | –
CC(Nc1oc(-c2ccccc2)nc1-c1ccccc1)c1ccccc1 (stereo not given) | inactive | –
COc1cc(COCC(O)CN2CCN(Cc3ccc4c(c3)OCO4)CC2)cc(OC)c1OC (stereo not given) | inactive | –
O=C(CN1C(=O)/C(=C\c2ccccc2F)SC1=S)Nc1nc2ccccc2s1 | inactive | –
CC(C)N(C(=O)Cn1c(SCC(=O)N2CCN(c3ccccc3)CC2)nc2ccccc21)C(C)C | 25.1 µM (active) | –
COc1ccc(-c2nc3c(c4c2C[C@H](c2ccccc2)OC4)CN(S(=O)(=O)c2c(C)noc2C)CC3)c(C)c1 | 0.447 µM (active) | –
CCn1c(O)c(N=NC2=NC(=O)CS2)c2cc(C)ccc21 | 14.1 µM (active) | –
Cc1ccc(NC(=S)NC2CCCC2)cc1 | inactive | –
CCOC(=O)c1c(-c2ccc(C)cc2C)csc1NC(=O)CSc1nnnn1C | inactive | –
C=CCn1cnc2scc(-c3ccccc3)c2c1=O | inactive | –
Cc1ccc(-c2c[n+](=O)c3c(n2[O-])CCC3)cc1 | inactive | –
Cc1cc2c(c(=O)n1Cc1ccco1)C(c1ccccc1)C(C#N)=C(N)O2 (stereo not given) | inactive | –
COc1ccccc1-n1nnnc1S(=O)(=O)Cc1ccc(Cl)cc1 | 2.51 µM (active) | –
COC(=O)[C@H](C)[C@H]1C[C@]1(C)[C@H](NC(=O)OCc1ccccc1)c1ccccc1 | inactive and 22.4 µM (active) | –
O=C(Nc1ccc2c(c1)OCCO2)c1ccncc1 | inactive | –
COc1ccc2occ(C(=O)c3ccc(N=C(C)N(C)C)cc3)c2c1 | inactive | –
COc1ccccc1Cn1c(C)nnc1-c1cnn(C)c1N | inactive | –
CCCOc1ccc(C(=O)NCCc2ccccc2)cc1 | inactive | –

SMILES | Potency | activity, negative = inhibition
CC(C)(C)c1cc(NC(=O)NN2CCOCC2)nn1-c1c(Cl)cc(Cl)cc1Cl | inactive | –
CC(=O)c1cnc(SCC(=O)O)nc1C | inactive | –
CCOC(=O)c1ccc[n+](CC(=O)Nc2ccccc2OC(F)F)c1 | inactive | –
COC(=O)[C@@H]1CC[C@H](C)[C@@H](c2ccc(C)cc2)N1C(=O)c1ccc(/C=N/O[C@H](C)c2cn([C@@H]3COC[C@H]3O)nn2)cc1 | inactive | –
COc1ccccc1NC(=O)CCSc1nnc(-c2ccc(O)cc2)o1 | inactive | –
CCOc1ccc(N2C(=O)Nc3ccccc3C2(O)C(=O)NCc2ccco2)cc1 (stereo not given) | inactive | –
COc1cc(/C=N/O)ccc1OCc1ccc([N+](=O)[O-])cc1 | inactive | –
Cn1c(/C(C#N)=C2/CCCCCN2)nc2ccccc21 | 17.8 µM (active) | –
CN1CCN(C(=O)/C(=C\c2ccc3c(c2)OCO3)NC(=O)c2cccs2)CC1 | inactive | –
COC(=O)c1ccc(CSc2nncn2N)cc1 | inactive | –
CN1CCN(/N=C/c2ccc(-c3ccc([N+](=O)[O-])cc3)o2)CC1 | inactive | –
C/C(=N\NC(=O)c1cccnc1)c1ccc(-c2ccccc2)cc1 | inactive | –
CCOC(=O)C(C)n1nc(-c2ccccc2)c2ccccc2c1=O (stereo not given) | inactive | –
COc1cc(OC)c(C(=O)N2CCCC2)cc1OC | inactive | –
CCN1CCN(c2ccc(NC(=O)c3cnccn3)cc2)CC1 | inactive | –
COc1ccc(N(C)S(=O)(=O)c2cccc3nsnc23)cc1 | inactive | –
Cc1ccc(S(=O)(=O)NCCSc2ccccc2)cc1[N+](=O)[O-] | 7.08 µM (active) | –
O=C(CCc1nnc(CCCCc2ccccc2)o1)NC(c1cccnc1)C(F)(F)F (stereo not given) | inactive | –
CCOC(=O)C1C(c2ccc(Cl)cc2)NC(=S)NC1(O)C(F)(F)F (stereo not given) | 7.94 µM (active) | –
Cc1ccc(OC(=O)c2cc3ccccc3o2)cc1 | inactive | –
CCOC(=O)C(=O)C1C(=O)Nc2ccccc21 (stereo not given) | 14.1 µM (active) | –
COc1ccccc1CNC(=O)COc1ccc(C)nc1[N+](=O)[O-] | inactive | –
S=c1[nH]nc(Nc2ccccc2)s1 | 6.31 µM (active) | –
COc1ccc(CNC(=O)CN2CCC(n3nnc4cc(F)ccc43)CC2)cc1 | inactive | –
